Several values for one entry are separate records, joined by “and”; a condition that tells them apart may be missing. Identical values can stand only once. Unmarked numbers belong to inactive results. This is one part of the list. Activity calls are given as the source filed them.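 The calls were made as follows, unless noted: active = mean inhibition above a 50% cutoff; inactive = the rest.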

The term inhibition denotes the relative decrease from the control value, in per cent.

Assay [1] concerns the target Toll-like receptor 9 (Homo sapiens) (UniProt Q9NR96). Briefly: TLR9-MyD88 association inhibitors, retest, confirmation, cell-based, CHO, BLA complementation, fluorescence, triplicate (AID 540250;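 active = mean inhibition across three repeats above about 21% taken from the earlier screen, limit read from the data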;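 also: blue over green emission ratio reports constitutive TLR9 MyD88 association via BLA complementation; 0% = DMSO vehicle wells and 100% = clavulanate BLA inhibitor wells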). The note with it: CCF4 FRET ratio, at 4.98 µM, hits give high values.
Assay [2] is described as follows: beta-lactamase reporter inhibitors in CHO cells, artefact control for TLR9-MyD88 binding inhibitor project, cell-based, fluorescence (AID 540251).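 Also: counterscreen of TLR9-MyD88 hits on CMV-driven BLA in CHO-K1 cells; 0% = DMSO alone and 100% = clavulanate blocking BLA; higher means less blue over green ratio so more BLA blockade.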 To be noted: CHO-BLA cells, CCF4 FRET ratio, at 4.98 µM, hits give high values.
Assay [3] can be described thus: CHO cell viability loss – luminescence, single concentration, cytotoxicity control for TLR9-MyD88 binding inhibitor project (AID 588336; in the data active = inhibition above about 11%). The note with it: TLR9-MyD88 CHO cells cytotoxicity, at 4.98 µM, hits give high values.
In assay [4] the target is Receptor-interacting serine/threonine-protein kinase 2 (Homo sapiens) (UniProt O43353). In words: NOD2-RIPK2 binding disruptors, retest, confirmation, fluorescence, CHO cells, BLA complementation, triplicate (AID 624370;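 active = mean inhibition across replicates above a set limit taken from the earlier primary screen, cut at about 21% in these data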;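 also: 0% = DMSO-only wells and the high end = clavulanate BLA-blocked wells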). The note with it: CCF4 FRET, at 4.98 µM, hits give high values.
Receptor-interacting serine/threonine-protein kinase 2 (Homo sapiens), sequence (O43353 whole entry, looked up): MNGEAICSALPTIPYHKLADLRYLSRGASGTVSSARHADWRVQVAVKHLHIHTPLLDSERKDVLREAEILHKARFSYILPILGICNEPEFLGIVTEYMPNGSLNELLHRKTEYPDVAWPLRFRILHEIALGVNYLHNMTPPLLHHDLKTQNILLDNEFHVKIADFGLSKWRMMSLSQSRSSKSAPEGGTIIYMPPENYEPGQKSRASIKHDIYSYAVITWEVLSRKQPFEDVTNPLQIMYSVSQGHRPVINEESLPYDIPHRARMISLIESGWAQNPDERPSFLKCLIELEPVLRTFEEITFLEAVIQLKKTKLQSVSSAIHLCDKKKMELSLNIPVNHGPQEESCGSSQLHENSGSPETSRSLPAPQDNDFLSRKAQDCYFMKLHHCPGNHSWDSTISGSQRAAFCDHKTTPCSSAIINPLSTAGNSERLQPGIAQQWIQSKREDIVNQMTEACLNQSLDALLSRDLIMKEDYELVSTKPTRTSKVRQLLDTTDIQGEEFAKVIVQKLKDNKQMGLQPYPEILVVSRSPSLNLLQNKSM
Assay [5] in a line: beta-lactamase reporter inhibitors in CHO cells, confirmation, artefact control for NOD2-RIPK2 interaction inhibitor project, cell-based, CHO-K1 CMV-bla, CCF4 FRET, fluorescence (AID 624371;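 active = mean inhibition above the low-control mean inhibition plus three low-control SD, cut at about 11% in these data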;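 also: 0% = DMSO only wells and 100% = clavulanate high control wells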). To be noted: CCF4 FRET ratio, counterscreen, at 4.98 µM, hits give high values.
Assay [6] addresses Serine protease HTRA1 (Homo sapiens) (UniProt Q92743). Briefly: HTRA1 protease inhibitors, retest, confirmation, biochemical, fluorescence polarization (AID 540248;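 active = mean inhibition over three repeats above a set limit taken from the earlier primary screen, cut at about 37% in these data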;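 also: 0% = HTRA1 with DMSO and 100% = wells lacking HTRA1; inhibitors block probe binding so polarization drops and inhibition rises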). The note with it: recombinant HTRA1, FP-rhodamine activity-based probe, at 5.96 µM, hits give high values. A general note: In fluorescence polarisation assays a small probe gives low polarisation when free and higher when bound to something large.

Assay [7] has as its target Nuclear receptor coactivator 3 (Homo sapiens) (UniProt Q9Y6Q9). In words: SRC3 coactivator transcriptional activity inhibitors, confirmation, cell-based, luminescence, quadruplicate (AID 588792;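 active = mean inhibition over 43.08%, the solvent-only control mean plus 3 SD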;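 also: 0% = DMSO treated cells and 100% = gossypol at 36 µM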). The note with it: HEK293 GAL4-SRC3 luciferase reporter, at 3.6 µM, hits give high values. For orientation: In a reporter assay the amount or activity of a reporter protein is the signal.

Assay [8] relates to transactivating tegument protein VP16 (Human herpesvirus 1), Gal4-VP16 luciferase reporter. Briefly: VP16 transactivation inhibitors, counter-screen for SRC3 inhibitor project, cell-based, luminescence, high throughput (AID 588794; in the data active = inhibition above about 30%). To be noted: mammalian cells, VP16-driven luciferase reporter luminescence; at 3.6 µM; hits give high values.
Assay [9] concerns the target Nuclear receptor coactivator 1 (Homo sapiens) (UniProt Q15788). In words: SRC1 coactivator transcriptional activity inhibitors, confirmation, cell-based, luminescence, quadruplicate (AID 588820;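 active = mean inhibition above 46.68%, the untreated control wells mean plus 3 SD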;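 also: 0% = DMSO wells and 100% = gossypol 36 µM treated wells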). To be noted: HEK293 GAL4-SRC1 luciferase reporter, at 3.6 µM, hits give high values.
Assay [10] in a line: VP16 transactivation inhibitors, counter-screen for SRC1 inhibitor project, cell-based, luminescence, high throughput (AID 588824; in the data active = inhibition above about 25%). The note with it: cell-based VP16 transactivation luciferase luminescence; at 3.6 µM; hits give high values. (The purpose of a counterscreen is to sort out artefacts and off-target activity.)
For assay [11], the system named is transactivating tegument protein VP16 (Human herpesvirus 1). Briefly: VP16 transactivation reporter inhibitors, counter-screen for SRC2 inhibitor project, cell-based, luminescence, single concentration (AID 652007; in the data active = inhibition above about 36%). To be noted: cell-based VP16 transactivation luciferase reporter, at 8.9 µM, hits give high values.
Assay [12] deals with Nuclear receptor coactivator 2 (Homo sapiens) (UniProt Q15596). In words: SRC2 coactivator transcriptional activity inhibitors, confirmation, cell-based, luminescence, HEK293, triplicate (AID 652008;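 active = mean inhibition above 46.5%, the solvent-only control mean plus 3 SD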;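 also: 0% = DMSO-treated cells and 100% = Gossypol at 36 µM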). The note with it: HEK293 GAL4-SRC2 luciferase reporter, at 8.9 µM, hits give high values.
Nuclear receptor coactivator 2 (Homo sapiens), sequence (Q15596 whole entry, looked up, the tested form may be a part): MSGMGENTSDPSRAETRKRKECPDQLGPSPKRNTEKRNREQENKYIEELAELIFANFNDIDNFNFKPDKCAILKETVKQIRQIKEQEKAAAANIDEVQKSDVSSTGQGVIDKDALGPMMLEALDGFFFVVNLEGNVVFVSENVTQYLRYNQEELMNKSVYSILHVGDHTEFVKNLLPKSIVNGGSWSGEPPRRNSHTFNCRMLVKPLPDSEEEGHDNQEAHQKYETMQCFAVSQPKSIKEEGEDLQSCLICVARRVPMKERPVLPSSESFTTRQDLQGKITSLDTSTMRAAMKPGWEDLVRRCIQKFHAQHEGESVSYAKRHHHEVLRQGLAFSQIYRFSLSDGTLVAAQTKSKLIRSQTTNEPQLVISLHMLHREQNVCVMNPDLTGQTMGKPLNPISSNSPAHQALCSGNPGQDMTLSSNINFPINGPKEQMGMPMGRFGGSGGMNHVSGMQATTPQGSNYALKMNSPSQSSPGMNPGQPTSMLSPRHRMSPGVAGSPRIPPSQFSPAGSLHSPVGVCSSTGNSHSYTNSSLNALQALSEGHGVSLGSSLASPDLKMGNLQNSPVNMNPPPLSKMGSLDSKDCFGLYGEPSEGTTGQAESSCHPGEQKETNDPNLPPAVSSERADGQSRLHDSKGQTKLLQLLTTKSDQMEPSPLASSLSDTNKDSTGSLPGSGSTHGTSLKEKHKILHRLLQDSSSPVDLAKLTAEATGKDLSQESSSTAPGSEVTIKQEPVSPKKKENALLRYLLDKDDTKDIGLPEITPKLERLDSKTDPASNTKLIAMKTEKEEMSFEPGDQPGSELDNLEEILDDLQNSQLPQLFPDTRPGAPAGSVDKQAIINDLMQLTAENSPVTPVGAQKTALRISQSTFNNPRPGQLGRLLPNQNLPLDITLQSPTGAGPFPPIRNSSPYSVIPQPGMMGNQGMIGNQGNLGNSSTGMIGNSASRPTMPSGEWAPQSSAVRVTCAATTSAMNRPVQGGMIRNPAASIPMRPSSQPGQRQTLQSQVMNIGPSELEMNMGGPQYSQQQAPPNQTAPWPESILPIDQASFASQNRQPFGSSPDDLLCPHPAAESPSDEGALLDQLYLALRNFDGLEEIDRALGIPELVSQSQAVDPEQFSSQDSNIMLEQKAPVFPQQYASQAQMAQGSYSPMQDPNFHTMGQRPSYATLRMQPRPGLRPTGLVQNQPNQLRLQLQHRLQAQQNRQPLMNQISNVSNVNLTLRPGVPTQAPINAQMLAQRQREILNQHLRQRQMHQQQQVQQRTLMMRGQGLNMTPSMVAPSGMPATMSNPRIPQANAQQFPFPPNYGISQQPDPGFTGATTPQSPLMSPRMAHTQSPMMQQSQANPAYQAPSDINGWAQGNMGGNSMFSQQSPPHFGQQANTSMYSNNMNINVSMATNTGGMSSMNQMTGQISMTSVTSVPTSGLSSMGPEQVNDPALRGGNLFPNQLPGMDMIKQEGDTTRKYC
Assay [13] in a line: compounds interfering with TAMRA-BSA probe, counter-screen for TCR-CD3 interaction inhibitor project, biochemical, fluorescence, TAMRA-labeled BSA (AID 652035; in the data active = inhibition above about 23%;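 also: 0% = buffer low control and 100% = reference high control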). The note with it: TAMRA-labeled BSA probe fluorescence counterscreen; at 9.4 µM; hits give high values.
Assay [14] has as its system T-cell receptor (TCR)-CD3 interaction, human. Briefly: TCR-CD3 interaction inhibitors, retest, confirmation, biochemical, fluorescence, TAMRA-labeled TCR probe (AID 652036; in the data active = inhibition above about 19%). To be noted: TAMRA-labeled TCR probe fluorescence binding assay; at 9.4 µM; hits give high values.
The target in assay [15] is (Lyso)-N-acylphosphatidylethanolamine lipase (Mus musculus) (UniProt Q8VD66). In words: ABHD4 inhibitors, retest, confirmation, biochemical, fluorescence polarization, mouse (AID 720658;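 active = mean inhibition across replicates above the hit cutoff set in the primary screen, cut at about 30% in these data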;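 also: 0% = wild-type ABHD4 with DMSO and 100% = catalytically dead S159A mutant with DMSO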). The note with it: purified mABHD4, FP-Rh probe fluorescence polarization; at 8.92 µM; hits give high values.
(Lyso)-N-acylphosphatidylethanolamine lipase (Mus musculus), sequence (Q8VD66 whole entry, looked up): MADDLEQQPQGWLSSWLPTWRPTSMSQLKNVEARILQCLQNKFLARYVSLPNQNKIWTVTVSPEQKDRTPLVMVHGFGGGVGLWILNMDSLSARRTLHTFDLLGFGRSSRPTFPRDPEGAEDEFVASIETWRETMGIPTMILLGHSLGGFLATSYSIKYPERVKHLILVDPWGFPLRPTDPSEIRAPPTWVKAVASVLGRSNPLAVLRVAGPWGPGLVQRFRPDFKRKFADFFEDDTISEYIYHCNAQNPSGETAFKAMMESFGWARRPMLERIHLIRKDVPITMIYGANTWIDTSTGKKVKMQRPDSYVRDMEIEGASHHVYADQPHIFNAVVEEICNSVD
A short description of assay [16]: growth loss of phage-infected RecBCD+ E. coli, confirmation, RecBCD inhibitor project, absorbance, E. coli V66, T4 gene 2 phage (AID 651982;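 active = mean inhibition over triplicates exceeding the hit threshold derived in the original primary screen, cut at about 11% in these data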). The note with it: E. coli V66 + T4 2- phage, growth OD; at 11.9 µM; hits give high values.
Assay [17] can be described thus: E. coli viability inhibition, counter-screen for RecBCD inhibitor project, absorbance, high throughput (AID 651983; in the data active = inhibition above about 20%;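 also: E. coli strain V66 grown with compound alone and no phage infection; 0% = bacteria with DMSO vehicle only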). To be noted: absorbance (OD) growth, at 11.9 µM, hits give high values.
Assay [18] in a line: growth loss of phage-infected AddAB-carrying E. coli, confirmation, counter-screen for RecBCD inhibitor project, absorbance, E. coli V3065, T4 phage (AID 651984;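 active = mean inhibition above the solvent-only control wells' mean plus 3 SD, cut at about 22% in these data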;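 also: higher means less bacterial growth from phage killing when AddAB is blocked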). To be noted: E. coli expressing H. pylori AddAB + T4 phage, OD growth; at 11.9 µM; hits give high values; gene 2 mutant T4, recBCD-deleted host.
Assay [19] addresses Galanin receptor type 2 (Homo sapiens) (UniProt O43603). In words: GALR2 antagonists, retest of hits, confirmation, cell-based (AID 866; in the data active = inhibition above about 27%;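 also: cells stimulated with galanin at about its EC80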). The note with it: GALR2-expressing cells, antagonist mode, at 4 µM, hits give high values.
The nature of assay [20]: inhibitors of NFAT-driven beta-lactamase reporter, confirmation, counter-screen for GALR2 antagonist project, CHO NFAT-bla cells, FRET readout (AID 867;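 active = inhibition above the mean inhibition across tested compounds plus 3 SD, cut at about 27% in these data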;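 also: 0% = 500 nM thapsigargin stimulated wells and 100% = unstimulated BSA only wells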). To be noted: thapsigargin-stimulated, at 4.2 µM, hits give high values.
The target in assay [21] is Photoreceptor-specific nuclear receptor (Homo sapiens) (UniProt Q9Y5X4). Briefly: NR2E3 agonist confirmation in cells, cell-based, luminescence, CHO-S two-hybrid (AID 624378;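 active = average inhibition above a cutoff equal to the mean inhibition of all tested compounds plus one SD, cut at about 70% in these data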;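 also: 0% = DMSO in NR2E3 cells and 100% = DMSO in cells lacking NR2E3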). The note with it: CHO-S mammalian two-hybrid NR2E3-NCOR, luciferase luminescence; at 3.98 µM; hits give high values.
Assay [22] is described as follows: GAL4-VP16 reporter modulators, confirmation, counter-screen for NR2E3 agonist project, cell-based, luminescence, CHO-S, high throughput (AID 624379;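 active = mean inhibition above a cutoff equal to the average over all tested compounds plus one standard deviation, cut at about 70% in these data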;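 also: 0% = DMSO with VP16-transfected cells and 100% = DMSO with cells lacking VP16; higher means less reporter light so more repression of VP16 activity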). To be noted: CHO-S GAL4-VP16 luciferase reporter, at 3.98 µM, hits give high values.

Toll-like receptor 9 (Homo sapiens), sequence (Q9NR96 whole entry, looked up): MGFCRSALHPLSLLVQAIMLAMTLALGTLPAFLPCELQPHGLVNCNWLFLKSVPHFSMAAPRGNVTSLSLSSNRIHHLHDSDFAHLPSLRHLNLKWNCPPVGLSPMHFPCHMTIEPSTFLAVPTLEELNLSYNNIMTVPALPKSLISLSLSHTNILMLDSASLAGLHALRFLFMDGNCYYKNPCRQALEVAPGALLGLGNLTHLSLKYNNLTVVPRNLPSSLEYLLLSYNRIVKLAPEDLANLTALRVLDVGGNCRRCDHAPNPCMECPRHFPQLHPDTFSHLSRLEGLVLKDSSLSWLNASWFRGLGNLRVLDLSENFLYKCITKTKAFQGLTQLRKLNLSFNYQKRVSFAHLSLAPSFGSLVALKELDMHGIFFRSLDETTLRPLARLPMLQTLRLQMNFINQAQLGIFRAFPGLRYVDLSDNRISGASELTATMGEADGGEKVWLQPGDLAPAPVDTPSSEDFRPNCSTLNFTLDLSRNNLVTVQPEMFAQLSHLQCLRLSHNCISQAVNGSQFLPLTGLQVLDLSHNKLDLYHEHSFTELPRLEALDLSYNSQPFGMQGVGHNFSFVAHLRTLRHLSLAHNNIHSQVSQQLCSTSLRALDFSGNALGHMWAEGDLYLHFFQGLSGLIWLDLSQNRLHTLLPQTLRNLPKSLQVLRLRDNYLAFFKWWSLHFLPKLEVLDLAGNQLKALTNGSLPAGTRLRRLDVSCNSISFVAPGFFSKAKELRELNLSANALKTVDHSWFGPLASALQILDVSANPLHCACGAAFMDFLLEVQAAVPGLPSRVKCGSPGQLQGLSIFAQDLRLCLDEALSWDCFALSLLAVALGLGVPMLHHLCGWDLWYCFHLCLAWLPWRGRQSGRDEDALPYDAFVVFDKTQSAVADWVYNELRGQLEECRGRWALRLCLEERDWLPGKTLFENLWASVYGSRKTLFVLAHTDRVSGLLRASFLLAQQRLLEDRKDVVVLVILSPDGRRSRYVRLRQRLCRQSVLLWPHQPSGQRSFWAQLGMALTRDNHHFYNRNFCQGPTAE
Nuclear receptor coactivator 3 (Homo sapiens), sequence (Q9Y6Q9 whole entry, looked up, the tested form may be a part): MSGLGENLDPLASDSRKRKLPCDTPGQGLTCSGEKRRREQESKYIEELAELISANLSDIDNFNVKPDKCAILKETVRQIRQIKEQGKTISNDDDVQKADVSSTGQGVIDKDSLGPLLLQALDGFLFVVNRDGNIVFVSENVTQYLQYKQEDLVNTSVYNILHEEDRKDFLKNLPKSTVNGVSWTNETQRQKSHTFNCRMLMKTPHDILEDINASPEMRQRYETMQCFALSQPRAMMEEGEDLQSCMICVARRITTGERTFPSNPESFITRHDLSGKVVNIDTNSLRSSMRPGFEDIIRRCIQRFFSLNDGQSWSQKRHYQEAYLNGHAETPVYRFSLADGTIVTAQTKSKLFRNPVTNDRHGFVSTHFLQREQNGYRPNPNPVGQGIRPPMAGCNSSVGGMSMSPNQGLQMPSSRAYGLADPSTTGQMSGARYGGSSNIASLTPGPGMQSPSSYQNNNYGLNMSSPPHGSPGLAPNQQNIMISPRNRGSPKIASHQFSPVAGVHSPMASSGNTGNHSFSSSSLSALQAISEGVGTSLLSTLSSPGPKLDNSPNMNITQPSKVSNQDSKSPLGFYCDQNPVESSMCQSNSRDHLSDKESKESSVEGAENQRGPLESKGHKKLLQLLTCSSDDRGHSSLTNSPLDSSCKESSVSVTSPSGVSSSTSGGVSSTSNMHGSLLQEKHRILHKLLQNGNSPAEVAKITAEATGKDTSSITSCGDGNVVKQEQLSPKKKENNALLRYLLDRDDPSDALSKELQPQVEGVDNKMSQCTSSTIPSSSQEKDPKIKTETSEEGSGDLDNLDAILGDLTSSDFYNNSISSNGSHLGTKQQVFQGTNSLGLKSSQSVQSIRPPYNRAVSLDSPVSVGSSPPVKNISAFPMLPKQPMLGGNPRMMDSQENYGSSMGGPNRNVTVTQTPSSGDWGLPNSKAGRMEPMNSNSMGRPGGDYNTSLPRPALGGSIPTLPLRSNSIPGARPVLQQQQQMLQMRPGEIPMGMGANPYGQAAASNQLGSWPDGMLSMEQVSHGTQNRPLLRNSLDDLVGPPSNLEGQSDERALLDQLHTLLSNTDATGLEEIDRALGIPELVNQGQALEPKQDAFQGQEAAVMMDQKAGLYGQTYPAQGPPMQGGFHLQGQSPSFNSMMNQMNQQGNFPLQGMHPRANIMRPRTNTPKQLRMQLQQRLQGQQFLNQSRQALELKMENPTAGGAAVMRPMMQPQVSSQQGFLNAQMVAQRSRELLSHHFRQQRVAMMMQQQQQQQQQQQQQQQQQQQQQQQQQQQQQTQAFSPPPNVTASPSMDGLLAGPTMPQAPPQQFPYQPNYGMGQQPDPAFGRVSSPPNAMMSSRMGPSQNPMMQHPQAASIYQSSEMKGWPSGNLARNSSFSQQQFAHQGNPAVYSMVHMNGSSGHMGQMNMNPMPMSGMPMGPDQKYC

As for `Oc1ccc2ccc3cccc[n+]3c2c1`, the inhibition in assay [1] was 11.3%; in [2] it was 11.8%; in assay [3] it was 5.09%; in [4], 36.5% (active); in assay [5] it was 32.6% (active).
In the case of `CCN1CCN(C(c2cccnc2)c2cc(Cl)c3cccnc3c2O)CC1` (configuration not stated), the inhibition in assay [6] was 67.8% (active).
Turning to `CC(=O)Nc1ccc(S(=O)(=O)Nc2ccc(N3CCCCC3)cc2)cc1`, the inhibition is 63.4% (active) in assay [6]; -3.95% in assay [7]; 0.96% in assay [8]; 4.11% in [9]; 2.83% in assay [10]; -15.4% in assay [11]. For the same molecule, the inhibition in assay [12] was 14.9%.
In the case of `NS(=O)(=O)c1ccc(NC(=O)COC(=O)c2c3c(nc4ccccc24)/C(=C\c2ccc4c(c2)OCO4)CCC3)cc1`, the inhibition in assay [1] is 17.9%; in assay [2], 22.2%; in [3] it was 0.35%; in assay [13] it was 5.98%; in assay [14], 15.7%.
In the case of `COc1cc(C(=O)N2C(=O)c3cccc(N)c3C2=O)cc(OC)c1OC`, the values for the inhibition in [1], in [2] and in assay [3] were 11.4%, 13.3% and 1.27%, respectively.
With `Cc1cccc(NC(=O)c2nc(S(=O)(=O)Cc3ccccc3)ncc2Cl)c1`, the inhibition was 46.4% (active) in assay [1]; 43.2% in assay [2]; 97% (active) in [3]; 78.4% (active) in assay [4]; 43.9% (active) in assay [5]; 38.7% (active) in [11]. In addition, in assay [12], the inhibition is 44.1%.
Take `Cc1cc2oc3ccc(NCCC4CCCN4C)cc3c(=O)c2cc1C` (configuration not stated): the inhibition in assay [1] is 19.1%; in [2], 16.7%; in assay [3], 31% (active); in [4], 42.8% (active); in assay [5] it was 38.5% (active).
For `COc1ccc(-c2nc3cnccn3c2NC2CCCCC2)cc1-c1cccc(Cl)c1`, the inhibition in assay [1] is 25.7% (active); in [2], 29.5%; in assay [3], -0.82%; in [4], 39.6% (active) and 39.4% (active); in assay [5], 49.6% (active) and 50.5% (active).
On to `COc1ccccc1C1=Nc2cccc3cccc(c23)N1`, for which the figures for the inhibition in assay [6] and in [15] were 67.4% (active) and 60.5% (active), respectively.
Turning to `Oc1c(CN2CCN(c3ccc(F)cc3)CC2)cc(Cl)c2cccnc12`, the inhibition was 50.9% (active) in [6]; 52.3% (active) in assay [7]; 42.8% (active) in assay [8]; 4.78% in assay [16]; 6.62% in [17]; 3.33% in [18].
Turning to `O=C(CCN1C(=O)c2ccccc2C1=O)NNC(=O)c1ccc(Cl)cc1Cl`, the inhibition was -3.93% in [1], -2.36% in assay [2] and 1.44% in assay [3].
With `Cc1cccc(CS(=O)(=O)c2ncc(Cl)c(C(=O)Nc3ccc(F)cc3)n2)c1`, the inhibition in assay [1] was 38.1% (active); in assay [2], 20.7%; in assay [3], 99.1% (active); in assay [4] it was 82.9% (active); in assay [5], 31.5% (active); in assay [11], 69.8% (active). Moreover, the inhibition in assay [12] is 80.6% (active).
`CCOC(=O)C1Nc2ccc(C(F)(F)F)cc2C2C=CCC12` (configuration not stated): the results for the inhibition in assay [6] and in assay [15] were 30.3% and 24.3%, respectively.
For `CC[C@@H]1Cc2cc(O)ccc2C2=C1c1ccc(O)cc1C[C@H]2CC`, in that order: 47% (active) and 31% (active).
Consider `COC(=O)Cc1cc(=O)oc2c(C)c(O)ccc12`, for which the inhibition was 7.7% in assay [19]; 16.5% in [20]; 13.3% in assay [1]; 16.3% in assay [2]; -0.43% in assay [3]; 23.8% (active) in assay [4]. Besides, in [5], the inhibition is 28.6% (active).
Take `O=[N+]([O-])c1c(NCCO)cc(Sc2nc3ccccc3s2)c2nonc12`: the values for the inhibition in [1], in [2] and in [3] were 71.1% (active), 17.3% and 98.7% (active), respectively.
With `COc1ccc(-c2nn(-c3ccccc3)cc2/C=N/Nc2ccccn2)cc1OC`, the inhibition in assay [1] was 2.6%; in [2], 2.28%; in [3], 4.63%.
On to `O=[N+]([O-])c1ccc(N/N=C/c2ccccc2)cc1`, for which the inhibition in assay [1] is 13.7%; in [2], 10.7%; in assay [3], 3.89%; in [4], 17.7%; in [5] it was 20% (active).
For `COc1ccc(OC)c(N=Cc2c(O)[nH]c3ccccc23)c1`, in that order: -1.61%, 1.7%, 19.8% (active), 61.8% (active) and 59.3% (active).
With `Cc1cc(-c2csc(N)n2)c(C)n1-c1ccccc1`, the inhibition in assay [6] is 28.5%.
`COc1cnc(-c2ccccn2)nc1Oc1ccc(C(C)(C)C)cc1`: the inhibition in [6] is 53.5% (active); in assay [21], 28.4%; in [22], 13.6%.

Values taken from PubChem BioAssay.
